A number with no mark means an inactive call. Active and inactive are the calls of the source.

The first experiment is described as follows: PSAC antagonists in infected red cells, primary screen, cell-based, P. falciparum Indochina, OD700, 1 h (AID 1154). Conditions: P. falciparum Indochina infected RBC osmotic lysis, higher = more signal, called active from +8 up or from −8 down.
Consider `[N-]=[N+]=Nc1ccccc1C[C@@]1(C(N)=O)N=C(c2ccc(OCCCO)cc2)O[C@@H]1c1ccccc1N=[N+]=[N-]`, for which the z-score was 30.4 (active).
The same measure, in the same setting: the figure for `O=C(NCc1ccc(F)cc1)[C@H]1C[C@H]2C(=O)NCC(=O)N2[C@H]1c1ccc(O)cc1` is 1.11; for `C=CCNC(=O)[C@@H]1[C@H]2C(=O)O[C@H](c3ccccc3)[C@H](c3ccccc3)N2[C@H](c2ccccc2OCCO)[C@@]12C(=O)Nc1ccc(C#CCCO)cc12` it is 5.68.
Same read-out and setting: the figure for `CCOC(=O)C[C@H]1[C@H](OC(=O)Cc2ccc3c(c2)OCO3)[C@@H](NC(=O)C2CCCCC2)c2cc(OCCCO)ccc2N1C(=O)c1ccccc1` is 1.27.
The same measure, in the same setting: as for `COc1ccc([Si](C)(C)[C@@H]2[C@@H](CCO)O[C@]3(C(=O)N(Cc4ccccc4)c4ccc(N5CCOC5=O)cc43)[C@H]2C)cc1`, the figure is 3.02.
As to `C=C(/C(=C/C[C@H](OC(C)=O)c1ccc(CO)o1)c1cnc2ccccc2c1)C(C)C`, the z-score was 3.56.
With `CCCCCCCCCCC(O)C1C=CC2C(=O)N(c3ccccc3)C(=O)C2N1Nc1ccc(C#N)cc1` (centres undefined), the z-score was 6.7.

The next experiment is described as follows: PSAC antagonists in infected red cells, primary screen, cell-based, P. falciparum Indochina, OD700, 2 h (AID 1155).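 Note: lysis reports solute entry through the parasite surface anion channel PSAC; channel blockers reduce lysis of infected cells.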 Conditions: P. falciparum Indochina infected erythrocytes, osmotic lysis OD700; higher = more signal, called active from +8 up or from −8 down.
Turning to `COc1cc2c(cc1O)C(c1cccs1)N(Cc1cc3c(cc1Br)OCO3)CC2` (centres undefined), the z-score was 2.26.
Still for that read-out and setting: the figure for `CCC#CCN(Cc1ccccc1Br)[C@H](/C=C/C1CC1)[C@@H](O)Cc1ccccc1` is -0.834.
Same read-out and setting: the figure for `COC(=O)[C@@]1(Cc2ccccc2)[C@H]2c3cc(C(=O)N4CCCC4)n(CCc4ccccn4)c3C[C@H]2CN1C(=O)c1ccccc1` is 0.0978.
Still for that read-out and setting: as for `CCCCC(CC)C(O)C1C=CC2C(=O)N(c3ccccc3)C(=O)C2N1Nc1ccccc1F` (centres undefined), the figure is -0.686.
Regarding `[N-]=[N+]=Nc1ccccc1[C@@H]1OC(c2ccc(OCCCO)cc2)=N[C@]1(Cc1ccccc1)C(=O)N1CCCCC1`, the z-score is 32.7 (active).
Regarding `CC1CC/C=C\[C@H]2OC34C=CCN(C(C)C)C(=O)[C@H]3N(CCO)C(=O)[C@@H]4C2C(=O)O1` (some centres undefined), the z-score is 0.22.
Still for that read-out and setting: as for `CCOC(=O)C1=C[C@@H](C(C)(C)C)N(S(=O)(=O)c2ccc(C)cc2)[C@H]1c1cccc2ccccc12`, the figure is 0.849.
As for `CC(C)[Si]1(C(C)C)OCc2cc(-c3ccc(-c4ccc(Cl)c(Cl)c4)o3)nc(-c3ccccc3)c21`, the z-score is 0.394.
Same read-out and setting: the figure for `CCCCCCc1nc(Cc2cc(OC)c(OC)c(OC)c2)cc2c1[Si](C(C)C)(C(C)C)OC2` is -0.221.
The same measure, in the same setting: as for `C=CC[C@@H](OC(=O)Nc1ccc(SC)cc1)c1ccc(O)c(F)c1`, the figure is 6.56; as for `Cc1ccc(NN2C(C(O)c3c(F)cccc3Cl)C=CC3C(=O)N(C4CCCCC4)C(=O)C32)cc1` (centres undefined), 1.86; as for `COc1ccc([Si](C)(C)[C@@H]2[C@@H](CC(=O)N(CCO)Cc3ccccc3)O[C@]3(C(=O)N(Cc4cccc(N5CCCCC5=O)c4)c4ccccc43)[C@H]2C)cc1`, 1.85.
Same read-out and setting: the figure for `NC(=O)[C@H]1[C@@H]2C(=O)O[C@@H](c3ccccc3)[C@@H](c3ccccc3)N2[C@@H](c2ccc(OCCO)cc2)[C@]12C(=O)Nc1ccc(C#CCCO)cc12` is 1.05.
On to `COc1cc(C(O)C2C=CC3C(=O)N(C)C(=O)C3N2Nc2ccccc2)cc(OC)c1OC` (centres undefined), for which the z-score is 1.01.
In the case of `C#Cc1cc2ccccc2oc1=O`, the z-score was 0.858.
For the compound `CC(=O)NCCCC[C@@H]1NC(=O)[C@@H]2C[C@H](C(=O)NCCCCCN)[C@H](c3cccc(OCCO)c3)N2C1=O`, the z-score is -0.543.
The same measure, in the same setting: the figure for `COc1ccc(CCNC(=O)[C@@]2(c3ccc([N+](=O)[O-])cc3)CC(=O)N(C3CCCCC3)[C@@H]2c2ccc(CO)cc2)cc1` is -0.0966; for `NCCCCCNC(=O)[C@@H]1C[C@@H]2C(=O)N[C@@H](CCCCN)C(=O)N2[C@@H]1c1ccc(O)cc1` it is 1.74.
On the same count and under the same terms, as for `NCCCCCNC(=O)[C@H]1C[C@H]2C(=O)N3CCC[C@H]3C(=O)N2[C@H]1c1cccc(OCCO)c1`, the figure is 0.598; as for `COCCOC(=O)N1C(=O)[C@@]2(c3cc(C#CCCO)ccc31)[C@H](c1ccc(OCCO)cc1)N1[C@H](c3ccccc3)[C@H](c3ccccc3)OC(=O)[C@H]1[C@@H]2C(=O)Nc1nc2ccccc2s1`, 1.5.
Consider `COC(=O)C1=CC(CCCO)=CC(c2cccs2)N(C)C=C1C(=O)OC` (centres undefined), for which the z-score is 0.596.
On the same count and under the same terms, the figure for `COCCOC(=O)N1C(=O)[C@@]2(c3cc(C#CC4(O)CCCCCC4)ccc31)[C@H](c1ccc(O)cc1)N1[C@H](c3ccccc3)[C@H](c3ccccc3)OC(=O)[C@H]1[C@@H]2C(=O)N1CCN(c2ncccn2)CC1` is 0.525.

The values above are taken from PubChem BioAssay.
